USP30 block – inhibitors of human USP30 deubiquitinase | 47,000 compounds, 5.3% hits | inhibition, % at 25 µM | Ubiquitin carboxyl-terminal hydrolase 30 (Homo sapiens), Q70CQ3 | AID 1645860, 2021 | purified USP30, Ub-rhodamine cleavage fluorescence
USP28 block – inhibitors of human USP28 deubiquitinase; Ubiquitin carboxyl-terminal hydrolase 28 (Homo sapiens), Q96RU2; purified USP28, Ub-rhodamine cleavage fluorescence, 30 min; inhibition, % at 25 µM; 47,000 compounds, 3% hits
OTUD3 inh – inhibitors of human OTUD3 deubiquitinase; OTU domain-containing protein 3 (Homo sapiens), Q5T2D3; purified OTUD3, Ub-rhodamine fluorescence, 2 h; 47,000 compounds, 0.7% hits; inhibition, % at 25 µM
Target sequence (Q5T2D3 whole entry, looked up, the tested form may be a part): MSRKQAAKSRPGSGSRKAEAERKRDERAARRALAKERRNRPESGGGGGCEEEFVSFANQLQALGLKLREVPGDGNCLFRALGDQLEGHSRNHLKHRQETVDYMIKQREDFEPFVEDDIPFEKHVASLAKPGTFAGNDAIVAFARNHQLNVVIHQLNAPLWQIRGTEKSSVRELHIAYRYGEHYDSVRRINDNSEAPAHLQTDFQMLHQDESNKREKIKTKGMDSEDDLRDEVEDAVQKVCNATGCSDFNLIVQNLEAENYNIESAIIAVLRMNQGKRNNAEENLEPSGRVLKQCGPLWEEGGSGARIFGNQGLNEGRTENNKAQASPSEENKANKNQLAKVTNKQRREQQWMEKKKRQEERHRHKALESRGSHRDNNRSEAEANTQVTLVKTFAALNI
USP17 block – inhibitors of human USP17 deubiquitinase | Ubiquitin carboxyl-terminal hydrolase 17-like protein 5 (Homo sapiens), A8MUK1 | purified USP17, Ub-rhodamine cleavage fluorescence, 3 h | inhibition, % at 50 µM | 47,000 compounds, 6.5% hits | AID 1645855, 2021
A number is an active result. A selection: hits, their analogues and other compounds. The true share with any hit is near 11%. Rule as the data show it: active = inhibition above about 30%; inactive = the rest.

What do the screens show for `Cc1cccc(NC(=O)c2noc3c2CCc2sccc2-3)n1`?
USP30 block: inactive; USP28 block: inactive; OTUD3 inh: inactive; USP17 block: 64.8

How did COc1ccc(C)cc1S(=O)(=O)NNc1nc(C)cc(C)n1 do in these assays?
USP30 block: inactive; USP28 block: inactive; OTUD3 inh: inactive; USP17 block: 34

How did CCc1cccc2c(C(=O)COc3ccc(C#N)cc3)c[nH]c12 do in these assays?
USP30 block: 91; USP28 block: 71; OTUD3 inh: 32; USP17 block: 43

What do the screens show for `COc1ccc(CN2CCC3(CC2)CN(C(C)=O)Cc2ccccc2O3)cc1OC`?
USP30 block: inactive; USP28 block: inactive; OTUD3 inh: inactive; USP17 block: inactive

How did CCn1ccc2c(cc(C(=O)Nc3cc(F)ccc3F)n2C)c1=O do in these assays?
USP30 block: inactive; USP28 block: 70; OTUD3 inh: inactive

What do the screens show for `COc1ccc(CNC(=O)CN2C(=O)c3cccc4cccc2c34)cc1`?
USP30 block: inactive; USP28 block: inactive; OTUD3 inh: inactive; USP17 block: 46.5

What do the screens show for `Cc1c(N2CCN(S(=O)(=O)c3ccc(F)c(F)c3)CC2)c(=O)n(C)c(=O)n1C`?
USP30 block: 37; USP28 block: inactive; OTUD3 inh: inactive; USP17 block: 44

How did Cc1ccc2[nH]c3c(=O)n(Cc4ccc(N(C)C)cc4)cnc3c2c1 do in these assays?
USP30 block: inactive; USP28 block: inactive; OTUD3 inh: inactive; USP17 block: inactive

Results for O=C(O)C1CCCN(c2ncnc3sc4c(c23)CCCC4)C1 (stereo not drawn) ?
USP30 block: inactive; USP28 block: inactive; OTUD3 inh: inactive; USP17 block: inactive

Results for O=C(CCC(=O)N1CCC(C(=O)N2CCCCC2)CC1)Nc1ccc(Oc2ccccc2)cc1 ?
USP30 block: inactive; USP28 block: inactive; OTUD3 inh: inactive; USP17 block: inactive

Results for COc1ccc(-c2cc(-c3nnc(CSc4nnc(C)n4-c4ccccc4)o3)c3ccccc3n2)cc1OC ?
USP30 block: inactive; USP28 block: inactive; OTUD3 inh: inactive; USP17 block: 36

How did Cc1cccc(NC(=O)Cn2cccc(S(=O)(=O)N3CCC(C)CC3)c2=O)c1C do in these assays?
USP30 block: inactive; USP28 block: inactive; OTUD3 inh: inactive; USP17 block: inactive

Results for CCc1ccc(S(=O)(=O)Nc2ccc(-c3nnc(-c4ccccc4)o3)cc2)cc1 ?
USP30 block: 32; USP28 block: 33; OTUD3 inh: inactive; USP17 block: inactive

Results for CC(=O)Nc1ccc(NC(=O)c2sc3nc(-c4cccc([N+](=O)[O-])c4)cn3c2C)cc1 ?
USP30 block: inactive; USP28 block: inactive; OTUD3 inh: inactive; USP17 block: inactive

How did CCCc1c(C(=O)O)c(O[C@H]2O[C@H](C)[C@@H](OC)[C@H](OC)[C@@H]2OC)cc2cc3c(c(O)c12)C(=O)c1c(O)cc(O[C@@H]2O[C@@H](C)[C@H](O[C@H]4O[C@H](C)[C@@H](OC)[C@H](OC)[C@@H]4O)[C@@H](OC)[C@H]2O)cc1C3=O do in these assays?
USP30 block: inactive; USP28 block: inactive; OTUD3 inh: inactive; USP17 block: 55

What do the screens show for `COc1ccc(C(=O)NCCc2csc(-c3cccnc3)n2)c(OC)c1`?
USP30 block: inactive; USP28 block: inactive; OTUD3 inh: inactive; USP17 block: inactive

What do the screens show for `O=S(=O)(c1cc(F)cc(F)c1)N1CCCn2c(nc3ccccc32)C1`?
USP30 block: 38; USP28 block: inactive; OTUD3 inh: inactive; USP17 block: 32

What do the screens show for `CCCc1cc(C2CCCN2C(=O)c2cc(-c3ccco3)on2)no1` (stereo not drawn)?
USP30 block: inactive; USP28 block: inactive; OTUD3 inh: inactive; USP17 block: 47

How did Cc1nc(-c2ccccc2F)sc1C(=O)Nc1cccnc1 do in these assays?
USP30 block: inactive; USP28 block: inactive; OTUD3 inh: inactive; USP17 block: 53.6

What do the screens show for `COc1ccccc1NC(=O)C1=C(C)Nc2nc(-c3ccccc3Cl)nn2C1c1cccnc1` (stereo not drawn)?
USP30 block: inactive; USP28 block: inactive; OTUD3 inh: inactive; USP17 block: inactive

Results for COc1ccc(CCNC(=O)c2cc(C3CC3)nc3c2cnn3C(C)C)cc1 ?
USP30 block: inactive; USP28 block: 68; OTUD3 inh: inactive; USP17 block: inactive

Results for COc1ccc(-c2nnn(CC(=O)NCCc3ccccc3)n2)cc1OC ?
USP30 block: inactive; USP28 block: inactive; OTUD3 inh: inactive; USP17 block: 47

What do the screens show for `O=C(CSc1nc(-c2ccccc2)c2ccccc2n1)NCc1ccc(C(=O)O)cc1`?
USP30 block: 31.9; USP28 block: inactive; OTUD3 inh: inactive; USP17 block: inactive

Results for C[C@@H](NC(=O)C1(c2ccccc2)CCN(C(=O)[C@@H]2Cc3ccccc3CN2C(=O)OC(C)(C)C)CC1)C(=O)O ?
USP30 block: inactive; USP28 block: inactive; OTUD3 inh: inactive; USP17 block: inactive

What do the screens show for `COc1cc(OC)cc(C(=O)Nc2ccc(O)c(-c3nc4cnccc4o3)c2)c1`?
USP30 block: inactive; USP28 block: inactive; OTUD3 inh: inactive; USP17 block: 35.2

How did O=C1CC(c2ccccc2F)c2c(nc(-c3ccccc3)[nH]c2=O)N1 (stereo not drawn) do in these assays?
USP30 block: inactive; USP28 block: inactive; OTUD3 inh: inactive; USP17 block: inactive

How did Cc1ccc(S(=O)(=O)C2CCN(C(=O)c3cnc4ccccc4n3)CC2)cc1 do in these assays?
USP30 block: inactive; USP28 block: inactive; OTUD3 inh: inactive; USP17 block: inactive

Results for COc1ccccc1-c1nc(-c2nnn(-c3ccc(C)cc3)c2C)no1 ?
USP30 block: inactive; USP28 block: inactive; OTUD3 inh: inactive; USP17 block: inactive

What do the screens show for `CCC(C(=O)N1CCc2cc(OC)c(OC)cc2C1COc1ccccc1OC)c1ccccc1` (stereo not drawn)?
USP30 block: inactive; USP28 block: inactive; OTUD3 inh: inactive; USP17 block: 31

Results for O=c1ccc(-c2noc(/C=C/c3ccc4c(c3)OCO4)n2)c[nH]1 ?
USP30 block: inactive; USP28 block: inactive; OTUD3 inh: inactive; USP17 block: 47

Results for CC(Sc1nnc(-c2ccccc2F)n1Cc1ccccc1)C(=O)N1CCc2ccccc21 (stereo not drawn) ?
USP30 block: 42; USP28 block: inactive; OTUD3 inh: inactive; USP17 block: inactive

Results for Cc1ccc(NC(=O)N2CCN(C3=CC4=NCC(C)N4C=N3)CC2)c(C)c1 (stereo not drawn) ?
USP30 block: inactive; USP28 block: inactive; OTUD3 inh: inactive; USP17 block: inactive

What do the screens show for `Nc1c(C(=O)NCc2ccc3c(c2)OCO3)nnn1Cc1ccc(Br)cc1F`?
USP30 block: 75; USP28 block: 40; OTUD3 inh: inactive

Results for O=C(Cn1cccc1-c1nnc(C2CCC2)o1)Nc1ccc(F)cc1 ?
USP30 block: inactive; USP28 block: inactive; OTUD3 inh: inactive; USP17 block: inactive

Source: PubChem
